According to PubChem BioAssay (EPA / NIEHS):
Where “and” joins values, the source holds several entries; their conditions need not be identical. Equal entries are not always repeated. More than one record can exist for a structure, and the calls need not agree. Calls of active or inactive are those of the source. The calls were made as follows: active = hit-call score of the fitted dose curve at least 0.9, where 1 is the maximum; inactive = score below 0.9.

Key:
[1] = read-out: Tumor necrosis factor (Homo sapiens) (UniProt P01375); test: BSK_LPS_TNFa: BioMAP Diversity Plus: LPS Assay for Tumour Necrosis Factor alpha (TNFa) Biomarker Activity (AID 2283085); settings: primary human HUVEC with PBMC; actives raise or lower the signal
Procedure, shortened: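 Read-out is ELISA of TNFa in primary human endothelial cell–PBMC co-cultures at 24 h after compound. Activity in either direction was fitted against DMSO.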

[2] = read-out: Vascular cell adhesion molecule 1 (VCAM1), VCAM1 (gene 7412); test: BSK_LPS_VCAM1: BioMAP Diversity Plus: LPS Assay for Vascular cell adhesion molecule 1 (VCAM1) Biomarker Activity (AID 2283086); settings: primary human HUVEC with PBMC; actives raise or lower the signal
Procedure, shortened: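 HUVEC + PBMC co-culture, LPS system; compound 24 h; VCAM-1 by ELISA; bidirectional fit vs DMSO control; parallel SRB (0.1%, TCA-fixed, 560 nm) for cytotoxicity.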

CD38, CD38 (gene 952) = test: BSK_SAg_CD38: BioMAP Diversity Plus: SAg Assay for CD38 Biomarker Activity (AID 2283087); settings: primary human HUVEC with PBMC; actives raise or lower the signal
Procedure, shortened: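 Human HUVEC plus PBMC co-culture stimulated with superantigen; CD38 measured by ELISA 24 h after chemical dosing. Fluorescence read-out, bidirectional fit against DMSO; cytotoxicity tracked in parallel by SRB and Alamar Blue.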

CD40, CD40 (gene 958) = test: BSK_SAg_CD40: BioMAP Diversity Plus: SAg Assay for CD40 Biomarker Activity (AID 2283088); settings: primary human HUVEC with PBMC; actives raise or lower the signal
Procedure, shortened: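 HUVEC/PBMC co-culture, 24 h post-dose; CD40 by ELISA, fluorescence intensity; bidirectional fit vs DMSO negative control.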

CD69, CD69 (gene 969) = test: BSK_SAg_CD69: BioMAP Diversity Plus: SAg Assay for CD69 Biomarker Activity (AID 2283089); settings: primary human HUVEC with PBMC; actives raise or lower the signal;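 as to AC50: cell surface CD69 protein quantified by ELISA with fluorescence detection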
Procedure, shortened: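 HUVEC co-cultured with PBMC were dosed with chemical, and CD69 was measured by ELISA with fluorescence read-out 24 h later. Bidirectional curve fitting used DMSO as negative control and activity baseline.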

[3] = read-out: Monocyte Chemoattractant Protein-1 (MCP1), CCL2 (gene 6347); test: BSK_SAg_MCP1: BioMAP Diversity Plus: SAg Assay for Monocyte Chemoattractant Protein-1 (MCP1) Biomarker Activity (AID 2283090); settings: primary human HUVEC with PBMC; actives raise or lower the signal
Procedure, shortened: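 MCP-1 levels in the endothelial–PBMC SAg co-culture were quantified by ELISA at 24 h post-dosing; both increases and decreases versus DMSO scored. Cytotoxicity monitored by SRB total protein in parallel cultures.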

[4] = read-out: E-selectin (Homo sapiens) (UniProt P16581); test: BSK_SAg_Eselectin: BioMAP Diversity Plus: SAg Assay for Eselectin Biomarker Activity (AID 2283091); settings: primary human HUVEC with PBMC; actives raise or lower the signal
Procedure, shortened: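 E-selectin ELISA readout at 24 h post-dosing in human umbilical vein endothelial cell/PBMC co-culture; gain or loss of signal fitted relative to DMSO baseline.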

[5] = read-out: Monokine induced gamma interferon (MIG), CXCL9 (gene 4283); test: BSK_SAg_MIG: BioMAP Diversity Plus: SAg Assay for Monokine induced gamma interferon (MIG) Biomarker Activity (AID 2283092); settings: primary human HUVEC with PBMC; actives raise or lower the signal
Procedure, shortened: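 HUVEC plus human PBMC co-culture, chemicals dosed and MIG (CXCL9) quantified by ELISA at 24 h. Bidirectional curve fitting against DMSO as negative control and baseline, so both gain and loss of signal count as activity.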

[6] = BSK_SAg_PBMCCytotoxicity: PBMC Cytotoxicity Assessment in the BioMAP Diversity Plus: SAg Assay (AID 2283093); settings: primary human HUVEC with PBMC;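 also: PBMC viability measured as Alamar Blue reduction fluorescence at 546/580 nm; fitted both ways against DMSO so a hit may be loss or gain of signal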;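 as to AC50: PBMC superantigen activated with SEB plus TSST-1 one hour after compound addition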
Procedure, shortened: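 HUVEC/PBMC co-culture; PBMC exposed to chemical 1 h before SEB and TSST-1 activation (20 ng/mL each), incubated 90 h, then Alamar Blue 6 h, fluorescence 546/580 nm. Bidirectional fit versus DMSO baseline.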

[7] = read-out: Interleukin-8 (IL8), CXCL8 (gene 3576); test: BSK_SAg_IL8: BioMAP Diversity Plus: SAg Assay for Interleukin-8 (IL8) Biomarker Activity (AID 2283094); settings: primary human HUVEC with PBMC; actives raise or lower the signal
Procedure, shortened: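 ELISA read-out of IL-8 in a primary human vascular co-culture (umbilical vein endothelium plus PBMC), taken 24 h after compound addition. Values derive from bidirectional fits against DMSO negative controls.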

Measured: AC50

Chain of E-selectin (Homo sapiens) (P16581 whole entry, looked up): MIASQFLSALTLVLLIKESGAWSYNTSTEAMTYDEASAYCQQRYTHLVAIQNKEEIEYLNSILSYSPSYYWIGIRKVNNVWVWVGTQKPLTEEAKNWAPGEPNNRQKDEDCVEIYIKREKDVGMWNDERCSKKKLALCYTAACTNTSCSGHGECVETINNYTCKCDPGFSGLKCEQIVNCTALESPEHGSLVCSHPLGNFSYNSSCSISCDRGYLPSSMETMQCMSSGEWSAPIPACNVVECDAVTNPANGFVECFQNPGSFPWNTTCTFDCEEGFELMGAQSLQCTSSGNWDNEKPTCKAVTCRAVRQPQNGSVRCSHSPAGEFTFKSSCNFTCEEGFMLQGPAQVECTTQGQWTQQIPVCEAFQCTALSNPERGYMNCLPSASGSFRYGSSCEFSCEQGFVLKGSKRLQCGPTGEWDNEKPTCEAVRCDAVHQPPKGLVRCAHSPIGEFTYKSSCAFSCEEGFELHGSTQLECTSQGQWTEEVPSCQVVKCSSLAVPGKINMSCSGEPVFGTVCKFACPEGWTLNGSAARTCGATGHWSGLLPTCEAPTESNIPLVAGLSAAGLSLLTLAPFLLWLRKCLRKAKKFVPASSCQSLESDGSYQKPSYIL
Chain of Tumor necrosis factor (Homo sapiens) (P01375 whole entry, looked up): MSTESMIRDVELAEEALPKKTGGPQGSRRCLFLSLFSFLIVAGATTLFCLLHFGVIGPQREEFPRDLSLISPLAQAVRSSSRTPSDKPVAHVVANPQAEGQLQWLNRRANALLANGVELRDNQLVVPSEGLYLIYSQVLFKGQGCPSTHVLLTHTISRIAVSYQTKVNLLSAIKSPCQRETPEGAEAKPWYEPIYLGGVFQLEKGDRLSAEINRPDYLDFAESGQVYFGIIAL

Oc1c(I)cc(I)cc1I
inactive: [1] | [6]
active: [2] 14.3 µM | CD38, CD38 (gene 952) 25.4 µM | CD40, CD40 (gene 958) 25.3 µM | CD69, CD69 (gene 969) 29.4 µM | [3] 32.3 µM | [4] 14.7 µM | [5] 34.2 µM | [7] 34.3 µM

COC(=O)c1sccc1S(=O)(=O)NC(=O)Nc1nc(C)nc(OC)n1
inactive: [1] | [2] | CD38, CD38 (gene 952) | CD40, CD40 (gene 958) | CD69, CD69 (gene 969) | [3] | [4] | [5] | [6] | [7]

CCC(C)(C)c1ccc(O)c(C(C)(C)CC)c1
active: [1] 13.1 µM | [2] 25 µM | CD38, CD38 (gene 952) 14.9 µM | CD40, CD40 (gene 958) 13 µM | CD69, CD69 (gene 969) 13.7 µM | [4] 9.83 µM | [5] 20.8 µM | [6] 9.42 µM | [7] 9.58 µM

O=S(=O)(c1ccc(Cl)cc1)c1ccc(Cl)cc1
inactive: [1] | [2] | CD38, CD38 (gene 952) | CD40, CD40 (gene 958) | CD69, CD69 (gene 969) | [3] | [4] | [5] | [6] | [7]

C[C@@H]1C[C@@H]([C@H](O)CC2CC(=O)NC(=O)C2)C(=O)[C@@H](C)C1
active: [1] 7.89 µM | [2] 9.45 µM | CD38, CD38 (gene 952) 6.11 µM | CD40, CD40 (gene 958) 2.6 µM | CD69, CD69 (gene 969) 6.63 µM | [3] 7.88 µM | [4] 0.585 µM | [5] 13 µM | [6] 4.6 µM | [7] 1.4 µM

O=C(O)C(F)(F)C(F)(F)C(F)(F)C(F)(F)C(F)(F)C(F)(F)C(F)(F)C(F)(F)C(F)(F)C(F)(F)F
inactive: [2] | CD38, CD38 (gene 952) | [3] | [4] | [5] | [6] | [7]
active: [1] 31.4 µM and 4.39 µM and 4.42 µM | [2] 29.6 µM | CD38, CD38 (gene 952) 37.4 µM | CD40, CD40 (gene 958) 29.2 µM and 5.41 µM and 5.27 µM | [3] 35.1 µM | [4] 35.3 µM | [5] 34.9 µM | [6] 31.5 µM | [7] 26.8 µM

COP(=S)(OC)Oc1cc(Cl)c(Cl)cc1Cl
inactive: [2] | CD38, CD38 (gene 952) | CD40, CD40 (gene 958) | CD69, CD69 (gene 969) | [3] | [5] | [6] | [7]
active: [1] 32.6 µM | [4] 5.51 µM

COP(=S)(OC)Oc1ccc(S(=O)(=O)N(C)C)cc1
inactive: [1] | [2] | CD38, CD38 (gene 952) | CD40, CD40 (gene 958) | [3] | [4] | [5] | [6] | [7]

CC(=O)OC(c1ccccc1)C(Cl)(Cl)Cl (stereo not given)
inactive: [1] | [2] | CD38, CD38 (gene 952) | CD40, CD40 (gene 958) | [3] | [4] | [5] | [6] | [7]
active: [4] 20 µM | [7] 13.4 µM

Nc1ccc(-c2ccc(N)c(Cl)c2)cc1Cl
active: [2] 1.85 µM
inactive: [1] | CD38, CD38 (gene 952) | CD40, CD40 (gene 958) | CD69, CD69 (gene 969) | [3] | [4] | [5] | [6] | [7]

NC(=O)O
inactive: [1] | [2] | CD38, CD38 (gene 952) | CD40, CD40 (gene 958) | CD69, CD69 (gene 969) | [3] | [4] | [5] | [6] | [7]

Oc1ccc(-c2ccccc2)cc1
inactive: [1] | [2] | CD38, CD38 (gene 952) | CD40, CD40 (gene 958) | CD69, CD69 (gene 969) | [3] | [4] | [5] | [6] | [7]

O=C(OC1CCCCC1)c1ccccc1C(=O)OC1CCCCC1
active: [1] 26.5 µM | [2] 20.9 µM | CD38, CD38 (gene 952) 33.3 µM | CD40, CD40 (gene 958) 20.9 µM | CD69, CD69 (gene 969) 26.2 µM | [3] 27.8 µM | [4] 29.8 µM | [5] 29.8 µM | [6] 20.9 µM | [7] 20.9 µM

O=C1C2(Cl)C3(Cl)C4(Cl)C(Cl)(Cl)C5(Cl)C3(Cl)C1(Cl)C5(Cl)C24Cl (stereo not given)
active: [1] 11.6 µM | [2] 9.63 µM | CD38, CD38 (gene 952) 7.7 µM | CD40, CD40 (gene 958) 8.7 µM | CD69, CD69 (gene 969) 8.18 µM | [3] 11.2 µM | [4] 19.3 µM | [5] 10.6 µM | [6] 5.7 µM | [7] 26.2 µM

O=C(O)C(F)(F)C(F)(F)C(F)(F)C(F)(F)C(F)(F)C(F)(F)F
inactive: [1] | [2] | CD38, CD38 (gene 952) | CD40, CD40 (gene 958) | CD69, CD69 (gene 969) | [3] | [4] | [5] | [6] | [7]
